In a collection of fitness landscapes (doi:10.1126/science.1257360):
Whole data set: some 140,000 sequences, median “enrichment ratio after two sorts for PhoP signalling” near 0, cut for the highest 2% near 11. For the sample, the highest values were picked, then their nearest neighbours and some sequences at random.

B1: PhoQ; a variant is named by its letters at X, in order, P23837 (parent)
chain: MKKLLRLFFPLSLRVRFLLATAAVVLVLSLAYGMVALIGYSVSFDKTTFRLLRGESNLFYTLAKWENNKLHVELPENIDKQSPTMTLIYDENGQLLWAQRDVPWLMKMIQPDWLKSNGFHEIEADVNDTSLLLSGDHSIQQQLQEVREDDDDAEMTHSVAVNVYPATSRMPKLTIVVVDTIPVELKSSYMVWSWFIYVLSANLLLVIPLLWVAAWWSLRPIEALAKEVRELEEHNRELLNPATTRELTSLVRNLNRLLKSERERYDKYRTTLTDLTHSLKTPLXXLQXXLRSLRSEKMSVSDAEPVMLEQISRISQQIGYYLHRASMRGGTLLSRELHPVAPLLDNLTSALNKVYQRKGVNISLDISPEISFVGEQNDFVEVMGNVLDNACKYCLEFVEISARQTDEHLYIVVEDDGPGIPLSKREVIFDRGQRVDTLRPGQGVGLAVAREITEQYEGKIVAGESMLGGARMEVIFGRQHSAPKDE

Variants of: B1
Experiment: enrichment ratio after two sorts for PhoP signalling (ratio (wild type AVST 3.29)); higher = more functional
Conditions: with PhoP (E. coli)
SNCL gave an enrichment ratio of 14.4. IQCL was tested, and the enrichment ratio was ≤ 0.25. For SNNN, the enrichment ratio was 16.8. For NQCL, the enrichment ratio was ≤ 0.25. For SNPN, the enrichment ratio was ≤ 0.25. SRNN was tested, and the enrichment ratio was ≤ 0.25. With TFHC the enrichment ratio was ≤ 0.25. For NQTW, the enrichment ratio was ≤ 0.25. For ARRF, the enrichment ratio was ≤ 0.25. With VRLN the enrichment ratio was ≤ 0.25. In the case of GQCL, the enrichment ratio is reported as 7.51. Work on SLVN yielded an enrichment ratio of 1.02. With SPVY the enrichment ratio was ≤ 0.25. Work on SQCL yielded an enrichment ratio of 12.1. Work on SQVN yielded an enrichment ratio of 20.3. In the case of NQVN, the enrichment ratio is reported as ≤ 0.25. SQSL was tested, and the enrichment ratio was 9.58. Work on SNSL yielded an enrichment ratio of 16.8. In the case of SRSL, the enrichment ratio is reported as ≤ 0.25. With SLVY the enrichment ratio was ≤ 0.25. SQVY showed an enrichment ratio of 14.2. Work on SRCL yielded an enrichment ratio of 6.4. In the case of GRRN, the enrichment ratio is reported as ≤ 0.25. With QVFR the enrichment ratio was ≤ 0.25. For QFNA, the enrichment ratio was ≤ 0.25. For FSTQ, the enrichment ratio was ≤ 0.25. For NDYC, the enrichment ratio was ≤ 0.25. PTST was tested, and the enrichment ratio was ≤ 0.25. With QIDF the enrichment ratio was ≤ 0.25. For NSVL, the enrichment ratio was ≤ 0.25. For LHGW, the enrichment ratio was ≤ 0.25. With NGIL the enrichment ratio was ≤ 0.25. With LHHH the enrichment ratio was ≤ 0.25. With ELYP the enrichment ratio was ≤ 0.25. SNEL was tested, and the enrichment ratio was ≤ 0.25. MEVN was tested, and the enrichment ratio was 17.3. With MKVN the enrichment ratio was ≤ 0.25. TNSL was tested, and the enrichment ratio was 12.2. With QEVN the enrichment ratio was ≤ 0.25. WRMN was tested, and the enrichment ratio was ≤ 0.25. SNNL showed an enrichment ratio of 13.1. With SNRL the enrichment ratio was ≤ 0.25. For MNSL, the enrichment ratio was 4.59. Variant WNMN has an enrichment ratio of 12. With LNSL the enrichment ratio was ≤ 0.25. WNNL was tested, and the enrichment ratio was ≤ 0.25. In the case of GPCQ, the enrichment ratio is reported as ≤ 0.25. With HTRL the enrichment ratio was ≤ 0.25. With WHQP the enrichment ratio was ≤ 0.25. With WEDV the enrichment ratio was ≤ 0.25. For HDYF, the enrichment ratio was ≤ 0.25. With AHNC the enrichment ratio was ≤ 0.25. With WAWV the enrichment ratio was ≤ 0.25. PHYI was tested, and the enrichment ratio was ≤ 0.25. CFSM showed an enrichment ratio of 18.5. CVSM was tested, and the enrichment ratio was ≤ 0.25. RGSM was tested, and the enrichment ratio was ≤ 0.25. GGSM gave an enrichment ratio of 7.14. For WFSM, the enrichment ratio was ≤ 0.25. For TGSM, the enrichment ratio was 23.5. KTCN was tested, and the enrichment ratio was ≤ 0.25. In the case of HRWF, the enrichment ratio is reported as ≤ 0.25. In the case of DYHL, the enrichment ratio is reported as ≤ 0.25. MIWN was tested, and the enrichment ratio was ≤ 0.25. MICN was tested, and the enrichment ratio was 31.9. Variant MILN has an enrichment ratio of 17.5. For MINL, the enrichment ratio was ≤ 0.25. MFCN was tested, and the enrichment ratio was ≤ 0.25. MICI showed an enrichment ratio of 0.945. MIRW was tested, and the enrichment ratio was ≤ 0.25. For SSFG, the enrichment ratio was ≤ 0.25. With ACLL the enrichment ratio was 13.3. Work on ACLT yielded an enrichment ratio of 11.7. For ACLK, the enrichment ratio was 13.7. Variant ACVT has an enrichment ratio of 1.11. For ACHK, the enrichment ratio was ≤ 0.25. With ACWL the enrichment ratio was ≤ 0.25. Variant ACIV has an enrichment ratio of 0.927. ACNT was tested, and the enrichment ratio was ≤ 0.25. With ACVL the enrichment ratio was 5.91. AILK gave an enrichment ratio of 2.69. ACLV gave an enrichment ratio of 16. ACWI was tested, and the enrichment ratio was ≤ 0.25. In the case of FPKK, the enrichment ratio is reported as ≤ 0.25. KLEK was tested, and the enrichment ratio was ≤ 0.25. With STHN the enrichment ratio was ≤ 0.25. In the case of CFKF, the enrichment ratio is reported as ≤ 0.25. With MMGD the enrichment ratio was ≤ 0.25. In the case of TVTR, the enrichment ratio is reported as 2.26. With TRGD the enrichment ratio was ≤ 0.25. QIWC was tested, and the enrichment ratio was ≤ 0.25. With KYLR the enrichment ratio was ≤ 0.25. Work on TGGL yielded an enrichment ratio of 3.52. YWNM was tested, and the enrichment ratio was ≤ 0.25. YRPI was tested, and the enrichment ratio was ≤ 0.25. In the case of ACDS, the enrichment ratio is reported as 0.253. For ACLC, the enrichment ratio was 12.2. Variant ACIC has an enrichment ratio of 9.45. For ACLI, the enrichment ratio was 5.06. Variant ACCN has an enrichment ratio of 12.1. For KCCN, the enrichment ratio was ≤ 0.25. With AKCN the enrichment ratio was 5.46. In the case of ACLN, the enrichment ratio is reported as 13.6. ACLS showed an enrichment ratio of 6.09. In the case of ACYM, the enrichment ratio is reported as 0.253. For ACLA, the enrichment ratio was 11.6. With ACNS the enrichment ratio was ≤ 0.25. With KVRT the enrichment ratio was ≤ 0.25. With AYPT the enrichment ratio was ≤ 0.25. With QIHR the enrichment ratio was ≤ 0.25. QDCY was tested, and the enrichment ratio was ≤ 0.25. In the case of AARG, the enrichment ratio is reported as ≤ 0.25. In the case of DLGS, the enrichment ratio is reported as ≤ 0.25. With VYSL the enrichment ratio was ≤ 0.25. In the case of PPRP, the enrichment ratio is reported as ≤ 0.25. In the case of PSLE, the enrichment ratio is reported as ≤ 0.25. QMSW was tested, and the enrichment ratio was ≤ 0.25. ACGY was tested, and the enrichment ratio was ≤ 0.25. ACNY gave an enrichment ratio of 0.855. ACLY was tested, and the enrichment ratio was 15.2. With WFSN the enrichment ratio was ≤ 0.25. ISKP was tested, and the enrichment ratio was ≤ 0.25. In the case of LFTC, the enrichment ratio is reported as ≤ 0.25. For AKVG, the enrichment ratio was ≤ 0.25. AIVG was tested, and the enrichment ratio was 7.78. For AIVC, the enrichment ratio was 19.1. AKVC showed an enrichment ratio of 15.3. In the case of WIVC, the enrichment ratio is reported as ≤ 0.25. In the case of KKVC, the enrichment ratio is reported as ≤ 0.25. VMGF was tested, and the enrichment ratio was ≤ 0.25. FSQV was tested, and the enrichment ratio was ≤ 0.25. TSMS showed an enrichment ratio of 26.4. For LCWG, the enrichment ratio was ≤ 0.25. KSQV was tested, and the enrichment ratio was ≤ 0.25. With MMWG the enrichment ratio was ≤ 0.25. TSQV gave an enrichment ratio of 12.2. In the case of TSWG, the enrichment ratio is reported as 16.6. Work on TSMD yielded an enrichment ratio of 10.7. Variant FSMS has an enrichment ratio of 1.68. For KSMG, the enrichment ratio was ≤ 0.25. With KSMS the enrichment ratio was ≤ 0.25. Variant TSMG has an enrichment ratio of 13. In the case of EDGN, the enrichment ratio is reported as ≤ 0.25. In the case of WMLF, the enrichment ratio is reported as ≤ 0.25. DHGA was tested, and the enrichment ratio was ≤ 0.25. For GPST, the enrichment ratio was ≤ 0.25. With FTYH the enrichment ratio was ≤ 0.25. In the case of IRVV, the enrichment ratio is reported as ≤ 0.25. DYPQ was tested, and the enrichment ratio was ≤ 0.25. For EQAY, the enrichment ratio was ≤ 0.25. For NSWL, the enrichment ratio was 1.26. With WSSA the enrichment ratio was ≤ 0.25. FRMR was tested, and the enrichment ratio was ≤ 0.25.
